Data published in PubChem BioAssay AID1159580 (chemical genetic matrix, 2015).
The whole screen tested about 5,500 compounds, of which about 2,000 (36%) were called active. Another 18% or so got no clear call; they are omitted. No stated cut-off is given here; in the data, active means normalized growth mostly below about 0.91 (no sharp cut-off); inconclusive means no clear call, values can overlap the other calls; inactive means mostly above about 0.92. The list shows a part of the results.

Test: chemical genetic growth profiling, strain panel (AID 1159580);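 further: tested at 20 µM; growth read once vehicle control cultures reached saturation at 30 °C; 1 = growth at the plate median or of vehicle wells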
Settings: growth OD

Measured: normalized growth

CN(C)CCOC(=O)C(c1ccccc1)C1(O)CCCC1 (centres undefined)
inactive: S. cerevisiae deletion strains, locus YJR075W, strain HOC1, stronger effect = lower value 1.01 | S. cerevisiae deletion strains, locus YKL009W, strain mrt4, stronger effect = lower value 1.02 | S. cerevisiae deletion strains, locus YKL068W, stronger effect = lower value 1.01 | S. cerevisiae deletion strains, locus YKL085W, strain MDH1 (second series), stronger effect = lower value 1.04 | S. cerevisiae deletion strains, locus YKL085W, strain MDH1, stronger effect = lower value 1.04 | S. cerevisiae deletion strains, locus YKL160W, strain elf1, stronger effect = lower value 0.988 | S. cerevisiae deletion strains, locus YKR001C, strain vps1, stronger effect = lower value 1.03 | S. cerevisiae deletion strains, locus YKR026C, strain gcn3, stronger effect = lower value 0.973 | S. cerevisiae deletion strains, locus YKR091W, strain srl3, stronger effect = lower value 0.982 | S. cerevisiae deletion strains, locus YLL001W, strain dnm1, stronger effect = lower value 0.957 | S. cerevisiae deletion strains, locus YLL026W, stronger effect = lower value 0.985 | S. cerevisiae deletion strains, locus YLL041C, strain sdh2, stronger effect = lower value 0.99 | S. cerevisiae deletion strains, locus YLR027C, strain aat2, stronger effect = lower value 0.985 | S. cerevisiae deletion strains, locus YLR039C, strain RIC1, stronger effect = lower value 1.04 | S. cerevisiae deletion strains, locus YLR058C, strain SHM2, stronger effect = lower value 1.01 | S. cerevisiae deletion strains, locus YLR102C, strain apc9, stronger effect = lower value 1 | S. cerevisiae deletion strains, locus YLR113W, strain HOG1, stronger effect = lower value 1.01 | S. cerevisiae deletion strains, locus YLR221C, strain rsa3, stronger effect = lower value 1.03 | S. cerevisiae deletion strains, locus YLR258W, strain gsy2, stronger effect = lower value 1.01 | S. cerevisiae deletion strains, locus YLR262C, strain YPT6 (second series), stronger effect = lower value 0.995 | S. cerevisiae deletion strains, locus YLR262C, strain YPT6, stronger effect = lower value 1.05 | S. cerevisiae deletion strains, locus YLR268W, strain sec22, stronger effect = lower value 1.01 | S. cerevisiae deletion strains, locus YLR320W, strain mms22, stronger effect = lower value 1.02 | S. cerevisiae deletion strains, locus YLR330W, strain CHS5, stronger effect = lower value 1 | S. cerevisiae deletion strains, locus YLR342W, strain FKS1 (second series), stronger effect = lower value 0.999 | S. cerevisiae deletion strains, locus YLR342W, strain FKS1, stronger effect = lower value 0.958 | S. cerevisiae deletion strains, locus YLR357W, strain rsc2, stronger effect = lower value 0.962 | S. cerevisiae deletion strains, locus YLR370C, strain arc18, stronger effect = lower value 0.995 | S. cerevisiae deletion strains, locus YLR371W, strain rom2, stronger effect = lower value 1.01 | S. cerevisiae deletion strains, locus YLR384C, strain iki3, stronger effect = lower value 0.985 | S. cerevisiae deletion strains, locus YLR418C, strain cdc73, stronger effect = lower value 1.05 | S. cerevisiae deletion strains, locus YML016C, strain PPZ1, stronger effect = lower value 1 | S. cerevisiae deletion strains, locus YML032C, strain rad52, stronger effect = lower value 1 | S. cerevisiae deletion strains, locus YML120C, strain ndi1, stronger effect = lower value 0.988 | S. cerevisiae deletion strains, locus YML124C, strain tub3, stronger effect = lower value 1.01 | S. cerevisiae deletion strains, locus YMR058W, strain fet3, stronger effect = lower value 0.991 | S. cerevisiae deletion strains, locus YMR078C, strain ctf18, stronger effect = lower value 1.03 | S. cerevisiae deletion strains, locus YMR125W, strain sto1, stronger effect = lower value 0.989 | S. cerevisiae deletion strains, locus YMR129W, stronger effect = lower value 0.986 | S. cerevisiae deletion strains, locus YMR205C, strain PFK2, stronger effect = lower value 0.993 | S. cerevisiae deletion strains, locus YMR223W, strain ubp8, stronger effect = lower value 1.02 | S. cerevisiae deletion strains, locus YMR231W, strain pep5, stronger effect = lower value 0.975 | S. cerevisiae deletion strains, locus YMR307W, strain GAS1, stronger effect = lower value 1.06 | S. cerevisiae deletion strains, locus YNL067W, strain RPL9B, stronger effect = lower value 1.02 | S. cerevisiae deletion strains, locus YNL071W, strain lat1, stronger effect = lower value 1.01 | S. cerevisiae deletion strains, locus YNL153C, strain GIM3, stronger effect = lower value 1.01 | S. cerevisiae deletion strains, locus YNL183C, strain NPR1, stronger effect = lower value 0.944 | S. cerevisiae deletion strains, locus YNL209W, strain ssb2, stronger effect = lower value 1.02 | S. cerevisiae deletion strains, locus YNL233W, strain BNI4, stronger effect = lower value 1.01 | S. cerevisiae deletion strains, locus YNL248C, strain rpa49, stronger effect = lower value 1.03 | S. cerevisiae deletion strains, locus YNL250W, strain rad50, stronger effect = lower value 1.01 | S. cerevisiae deletion strains, locus YNL271C, strain bni1, stronger effect = lower value 1.02 | S. cerevisiae deletion strains, locus YNL298W, strain CLA4, stronger effect = lower value 1.03 | S. cerevisiae deletion strains, locus YNL307C, strain MCK1, stronger effect = lower value 1.02 | S. cerevisiae deletion strains, locus YNL322C, strain KRE1 (second series), stronger effect = lower value 0.985 | S. cerevisiae deletion strains, locus YNL322C, strain KRE1, stronger effect = lower value 0.982 | S. cerevisiae deletion strains, locus YNR049C, strain mso1, stronger effect = lower value 0.987 | S. cerevisiae deletion strains, locus YNR052C, strain pop2, stronger effect = lower value 1.01 | S. cerevisiae deletion strains, locus YOL006C, strain TOP1, stronger effect = lower value 1.04 | S. cerevisiae deletion strains, locus YOL012C, strain htz1 1.15 | S. cerevisiae deletion strains, locus YOL147C, strain pex11, stronger effect = lower value 1.01 | S. cerevisiae deletion strains, locus YOR001W, strain rrp6, stronger effect = lower value 0.97 | S. cerevisiae deletion strains, locus YOR061W, strain CKA2, stronger effect = lower value 1.01 | S. cerevisiae deletion strains, locus YOR069W, strain VPS5, stronger effect = lower value 1.01 | S. cerevisiae deletion strains, locus YOR070C, strain gyp1, stronger effect = lower value 0.997 | S. cerevisiae deletion strains, locus YOR080W, strain dia2, stronger effect = lower value 0.981 | S. cerevisiae deletion strains, locus YOR083W, strain WHI5, stronger effect = lower value 0.952 | S. cerevisiae deletion strains, locus YOR106W, strain vam3, stronger effect = lower value 0.993 | S. cerevisiae deletion strains, locus YOR136W, strain idh2, stronger effect = lower value 1.02 | S. cerevisiae deletion strains, locus YOR144C, strain elg1, stronger effect = lower value 1.01 | S. cerevisiae deletion strains, locus YOR184W, strain ser1, stronger effect = lower value 1.02 | S. cerevisiae deletion strains, locus YOR231W, strain MKK1, stronger effect = lower value 0.997 | S. cerevisiae deletion strains, locus YOR265W, strain rbl2, stronger effect = lower value 0.998 | S. cerevisiae deletion strains, locus YOR270C, strain vph1, stronger effect = lower value 0.957 | S. cerevisiae deletion strains, locus YOR290C, strain snf2, stronger effect = lower value 1.02 | S. cerevisiae deletion strains, locus YOR316C, strain cot1, stronger effect = lower value 1.02 | S. cerevisiae deletion strains, locus YPL051W, strain arl3, stronger effect = lower value 1.02 | S. cerevisiae deletion strains, locus YPL055C, strain LGE1, stronger effect = lower value 1.01 | S. cerevisiae deletion strains, locus YPL078C, strain atp4, stronger effect = lower value 0.961 | S. cerevisiae deletion strains, locus YPL106C, strain sse1, stronger effect = lower value 1.01 | S. cerevisiae deletion strains, locus YPL240C, strain hsp82, stronger effect = lower value 1.01 | S. cerevisiae deletion strains, locus YPL241C, strain CIN2, stronger effect = lower value 0.988 | S. cerevisiae deletion strains, locus YPL256C, strain CLN2, stronger effect = lower value 0.984 | S. cerevisiae deletion strains, locus YPR119W, strain clb2, stronger effect = lower value 1.01 | S. cerevisiae deletion strains, locus YPR141C, strain kar3, stronger effect = lower value 1.03 | S. cerevisiae deletion strains, locus YPR163C, strain tif3, stronger effect = lower value 1.02 | S. cerevisiae deletion strains, locus YPR167C, strain met16, stronger effect = lower value 1.01 | S. cerevisiae deletion strains, strain wtn01, stronger effect = lower value 1.01 | S. cerevisiae strains, strain wild type, stronger effect = lower value 1
